Screen size: about 96,000 compounds; about 19,000 (20%) were called active.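 The calls were made as follows: active = blocking of liver enzyme CYP2C9 beyond about 50% at 5 µM (limit read from the data); inactive = the rest.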 A selection follows.
biological target: Cytochrome P450 2C9 (Homo sapiens) (UniProt P11712); assay: blockers of cytochrome P450 2C9 activity – biochemical, luminescence, ADME assay, primary screen (AID 777); conditions: CYP2C9 Supersomes, luciferin-H conversion, at 5 µM, stronger effect = higher value
Sequence (P11712 whole entry, looked up): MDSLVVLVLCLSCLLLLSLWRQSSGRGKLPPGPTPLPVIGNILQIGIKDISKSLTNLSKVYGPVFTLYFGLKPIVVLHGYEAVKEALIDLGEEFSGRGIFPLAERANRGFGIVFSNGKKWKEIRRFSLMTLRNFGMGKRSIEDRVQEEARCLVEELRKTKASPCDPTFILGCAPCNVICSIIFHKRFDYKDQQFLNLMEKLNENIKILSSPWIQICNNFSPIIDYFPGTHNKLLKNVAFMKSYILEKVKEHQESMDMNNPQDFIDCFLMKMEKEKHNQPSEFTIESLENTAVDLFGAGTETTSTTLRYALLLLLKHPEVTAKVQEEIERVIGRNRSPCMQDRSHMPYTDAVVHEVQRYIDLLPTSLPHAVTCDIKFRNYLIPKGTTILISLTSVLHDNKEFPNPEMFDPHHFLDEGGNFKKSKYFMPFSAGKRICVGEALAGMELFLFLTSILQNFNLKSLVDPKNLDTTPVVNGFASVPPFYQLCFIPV

Row | Structure (SMILES) | inhibition
1 | CSc1ccc(/C=N\NC(=O)COc2ccc(Cl)cc2Br)cc1 | 36% (inactive)
2 | Cc1cc(C(=O)CC#N)c(C)n1CC(F)(F)F | 19.4% (inactive)
3 | CCOCCCNC(=O)C(NC(=O)c1ccc(=O)[nH]c1)c1ccc(Cl)cc1 (configuration not stated) | 2.5% (inactive)
4 | O=C1CCCCC(=O)c2ccccc2N1 | 14.5% (inactive)
5 | c1ccc(-c2ccnc3nc(-n4cccc4)nn23)cc1 | 6.8% (inactive)
6 | Cc1ccc(NC(=O)CS(=O)CC(=O)N(c2ccccc2)C(C)C(=O)NC2CCCC2)cc1 (configuration not stated) | 77.9% (active)
7 | Cc1cc(C(=O)OCC(=O)NCc2ccco2)c(C)n1-c1ccccc1 | 42.1% (inactive)
8 | COc1ccc(CNC(=O)c2c(C)cc(=O)oc2C)cc1OC | 32.7% (inactive)
9 | COc1ccc(OCC(=O)N2CCOCC2)cc1 | 17.3% (inactive)
10 | Cc1ccc(SCC(=O)NC(=O)NCc2ccco2)c(C)c1 | 30% (inactive)
11 | CN(CC#CCC(c1ccccc1)c1ccccc1)C(C)(C)C | 25.6% (inactive)
12 | CCN(c1ccc2c(c1)OCO2)S(=O)(=O)c1cc(Br)cc2c1N(C(=O)C1CC1)CC2 | 33.6% (inactive)
13 | CC(C)c1cc(C(=O)O)on1 | -15.7% (inactive)
14 | COCCn1c(CN(Cc2ccccc2)Cc2ccccc2)nc2c1c(=O)n(C)c(=O)n2C | 96.4% (active)
15 | Cc1ccc(SCC(=O)Nc2ncc(C)s2)cc1 | 35.5% (inactive)
16 | CCCOc1ccccc1C(=O)NCCCC(=O)O | -8.2% (inactive)
17 | C[C@H](NC(=O)NCCc1ccccc1)C(=O)O | 2.2% (inactive)
18 | Cc1nn(Cc2ccc(Cl)c(Cl)c2)c(C)c1NC(=O)c1cc(C2CC2)on1 | 96.7% (active)
19 | Cn1nnc2cc(C(=O)NCCC3=CCCCC3)ccc21 | -22.1% (inactive)
20 | CC(=O)N=c1ncn(CC(COC(C)=O)OC(C)=O)c2nc[nH]c12 (configuration not stated) | 10.5% (inactive)
21 | Cc1ccccc1-n1c(C)cc(/C=N/NC(=O)c2ccc(CN3CCOCC3)cc2)c1C | 31.2% (inactive)
22 | Cc1ccc(-c2noc(CSc3nnc(-c4cccs4)n3C)n2)cc1 | 13% (inactive)
23 | CCS(=O)(=O)Nc1cc(C(=O)OC)ccc1C(=O)OC | 37.5% (inactive)
24 | O=C(NCc1ccco1)c1cccn2c(=O)c3c4c(sc3nc12)CCCC4 | 59.8% (active)
25 | Cc1ccc(CNC(=O)COc2ccc(S(=O)(=O)NC(C)C)cc2)cc1 | 52.7% (active)
26 | Cc1cc(NS(=O)(=O)c2ccccc2)no1 | 12.3% (inactive)

Row | Structure (SMILES) | inhibition
27 | CCOC(=O)CSc1nc2sc3c(c2c(=O)[nH]1)CC(C)(C)OC3 | 15.3% (inactive)
28 | Cc1ccc(Oc2ccc3c(c2)C(=O)N(c2cccc4cccnc24)C3=O)cc1 | -11.5% (inactive)
29 | COc1cc(CNCc2cccs2)cc(Br)c1OC | 8.7% (inactive)
30 | CCOc1cc(/C=C2/N=C(c3ccc(C(C)(C)C)cc3)OC2=O)cc(Cl)c1OS(C)(=O)=O | 30.3% (inactive)
31 | O=C1CN(c2nc(-c3ccccc3)c3cc(Br)ccc3n2)c2ccccc2N1 | -6.3% (inactive)
32 | CCC12CN3CC(CC)(CN(C1)C31C(=O)N(C)c3ccc(C)cc31)C2=O (configuration not stated) | 3.6% (inactive)
33 | CCOC(=O)N1CCC(Nc2c(NCCN3CCN(c4cccc(Cl)c4)CC3)c(=O)c2=O)CC1 | 0.8% (inactive)
34 | O=c1[nH]nc(Cc2ccccn2)c2ccccc12 | -9.2% (inactive)
35 | Cc1ccc(-c2csc3nnc(SCC(=O)NCc4ccco4)n23)cc1 | 40.9% (inactive)
36 | O=C(/C=C/c1ccc(Cl)cc1Cl)c1cccnc1 | 14.7% (inactive)
37 | CC(C)COC(=O)c1ccc(NC(=O)C2C3C=CC(C3)C2C(=O)O)cc1 (configuration not stated) | 29.9% (inactive)
38 | NS(=O)(=O)c1ccc(CCNC(=O)Nc2ccc(Cl)cc2)cc1 | 30.4% (inactive)
39 | COc1ccc(/C=N/Nc2nc3ccccc3o2)cc1OC | -48.5% (inactive)
40 | COc1ccc(C(=O)N(Cc2ccc(N(C)C)cc2)C2CCS(=O)(=O)C2)cc1 (configuration not stated) | -2.3% (inactive)
41 | Cn1nnnc1SCC(=O)Nc1ccccc1C(=O)NC1CC1 | 10.7% (inactive)
42 | CCOc1cc(CN2CCN(C(=O)CC(C)C)CC2)ccc1OC | -24.7% (inactive)
43 | COc1cccc2c1OCC(C(=O)NCc1ccc(Cl)cc1Cl)=C2 | -17.7% (inactive)
44 | Cc1ccc2[nH]c(=O)c(CN(CCCN(C)C)C(=O)Nc3cccc(Cl)c3)cc2c1 | 1.4% (inactive)
45 | CC/C(=N\O)C(C)(C)/[N+]([O-])=C/c1ccc(Br)cc1 | 0.5% (inactive)
46 | O=C1c2ccccc2-c2ncnc3c(N4CCOCC4)cc(N4CCOCC4)c1c23 | 51.5% (active)
47 | Cc1ccc(CNC(=O)C2CC(c3ccccc3[N+](=O)[O-])=NO2)o1 (configuration not stated) | -18.8% (inactive)
48 | CCOc1ccc(CNC(=O)C2CCC(=O)N2C2CCCC2)cc1OC (configuration not stated) | 4.4% (inactive)
49 | O=C(CC1N=C2c3ccccc3N=C(SCc3ccccc3Cl)N2C1=O)NCc1ccco1 (configuration not stated) | 85.2% (active)
50 | Cn1c(C(=O)NCCCN2CCN(c3cccc(Cl)c3)CC2)cc2c(=O)n(C)c3ccccc3c21 | 22.8% (inactive)
51 | CCCCOc1ccc(CSC(=N)N)cc1[N+](=O)[O-] | 20% (inactive)
52 | CCN1CCN(C(c2cccnc2)c2cc(Cl)c3cccnc3c2O)CC1 (configuration not stated) | 29.8% (inactive)

Row | Structure (SMILES) | inhibition
53 | COc1ccc(CCNc2ncnc3nc[nH]c23)cc1OC | 8.9% (inactive)
54 | CC1=Nn2c(nnc2-c2ccccc2)SC1 | -4.9% (inactive)
55 | O=C(NC1CCCC1)c1ccc(Br)s1 | 33.9% (inactive)
56 | N#CC1=C(N)Oc2n[nH]c(CSc3ccccc3)c2C12C(=O)Nc1ccccc12 (configuration not stated) | 24.3% (inactive)
57 | COc1cccc(-c2nn(C)c3sc(C(=O)N4CCN(c5ccccc5)CC4)cc23)c1 | 68.5% (active)
58 | COc1ccc(C(C)=O)cc1COC(=O)Cn1cnc2ccccc2c1=O | 41.4% (inactive)
59 | COc1ccc(CCNS(=O)(=O)c2ccc(C(=O)NCc3ccco3)cc2)cc1OC | 71.8% (active)
60 | COc1cnc(SCc2ccc(Cl)c(Cl)c2)nc1Cl | 16.5% (inactive)
61 | CSc1nc2ccc(S(=O)(=O)N3CCc4ccccc43)cc2s1 | 15.3% (inactive)
62 | O=S1(=O)C=C(SCCN2CCCC2)c2ccccc21 | 14% (inactive)
63 | COC(=O)c1cn(-c2ccccc2)nc1-c1cccnc1 | 51.7% (active)
64 | COc1ccc(-c2[nH]nc3c2C(c2ccncc2)C(C#N)=C(N)O3)cc1 (configuration not stated) | -13% (inactive)
65 | COc1cccc(NC(=O)C2c3cc(OC)c(OC)cc3C(=O)N(C)C2c2cccnc2)c1 (configuration not stated) | 30.6% (inactive)
66 | Cc1cc(Oc2ccccc2)nc(N2CCOCC2)n1 | 26.5% (inactive)
67 | O=c1c2[nH]c3ccc(Cl)cc3c2ncn1Cc1ccccn1 | 17.6% (inactive)
68 | O=C(NC1CCCCC1)C1CCCN(S(=O)(=O)c2cccs2)C1 (configuration not stated) | 68.3% (active)
69 | CN(C)/C=C/c1c(C#N)c(=O)ncn1Cc1ccccc1 | 3.3% (inactive)
70 | CCOC(=O)c1c(C)[nH]c(C(=O)COc2ccc3c(c2)OCO3)c1C | 93% (active)
71 | Cc1cc(C)c(C#N)c(SCS(=O)c2ccc(C(C)(C)C)cc2)n1 (configuration not stated) | -50.8% (inactive)
72 | CCOC(=O)CC1=CC(=O)Nc2ccccc2N1 | 7.1% (inactive)
73 | COc1cc(/C=N/O)cc(Br)c1OCc1cccc(Cl)c1 | -39.5% (inactive)
74 | O=C(CSc1nc2ccccc2o1)N1c2ccccc2Sc2ccc(Cl)cc21 | 60.9% (active)
75 | O=c1/c(=C/c2ccc(CNS(=O)(=O)c3ccccc3)o2)sc2n1CCN=2 | 71.2% (active)
76 | CCOC(=O)Cn1c(N)c(C(=O)OC)sc1=S | 57.8% (active)
77 | Nc1ccc(-c2nnc(-c3ccc(-c4ccccc4)cc3)o2)cc1 | 78.7% (active)
78 | CCOC(=O)N1CCN(C(=O)CSc2ccc(Cl)cc2)CC1 | 42.4% (inactive)

Row | Structure (SMILES) | inhibition
79 | O=C(c1cc(-c2ccccc2O)on1)N1CCCC1 | -51.3% (inactive)
80 | Cc1cc(=O)n2nc(N3CCCC3C(=O)NCCCN3CC(C)CC(C)C3)sc2n1 (configuration not stated) | 1.8% (inactive)
81 | Cc1cc(C)nc(SC(C)C(=O)N/N=C/c2cccs2)n1 (configuration not stated) | 41.1% (inactive)
82 | CNC(=O)CSc1nnc(CCc2ccccc2)n1-c1ccccc1 | -17.6% (inactive)
83 | CC1=C(C)CC2C(=O)N(c3cccc4ccccc34)C(=O)C2C1 (configuration not stated) | 72.9% (active)
84 | O=C(CSC1=Nc2ccccc2C2=NC(c3ccccc3)C(=O)N12)NCC1CCCO1 (configuration not stated) | 39.3% (inactive)
85 | C=CCNC(=O)c1cc2nc(C3CC3)cc(C(F)F)n2n1 | 40% (inactive)
86 | COc1ccc(C(=O)Nc2ccccc2C(=O)N/N=C/c2ccccc2OC)cc1 | -11.9% (inactive)
87 | COc1cccc(-n2c(SCC(=O)NC3CCCCC3)nc3n[nH]c(C)c3c2=N)c1 | 19.4% (inactive)
88 | CCC(=O)Oc1cccc(C(=O)Nc2ccc(-c3nnc(-c4ccco4)o3)cc2)c1 | 53.3% (active)
89 | COc1ccc(CCNC(=O)CSc2nnc(-c3cccc(F)c3)o2)cc1OC | 81.2% (active)
90 | Cc1cc(N2CCCC2)n2nc(C)c(-c3ccccc3)c2n1 | -22.5% (inactive)
91 | Cn1c(=NC(=O)CSCC(=O)N2CCOCC2)sc2ccccc21 | -13.1% (inactive)
92 | Cc1cc(C)n(-c2nc(SCC(=O)N3CCCC3)c3c4c(sc3n2)CCCC4)n1 | 78.8% (active)
93 | CSC1=N/C(=C\c2ccc3c(c2)OCO3)C(=O)S1 | 1.7% (inactive)
94 | Cc1cc(N)n2nc(-c3ccc(C(C)(C)C)cc3)cc2n1 | 38.3% (inactive)
95 | CCOC(=O)c1nc(C)n(-c2ccc(Cl)cc2Cl)n1 | -0.6% (inactive)
96 | COc1ccc(S(=O)(=O)Nc2ccc(F)cc2)c(C)c1C | 66.9% (active)
97 | Cn1c(=O)[nH]c(=O)c2c1nc(N1CCCCCC1)n2CC(=O)c1ccccc1 | 7.5% (inactive)
98 | CCc1cc2c(=O)c(-c3ccon3)c(N)oc2cc1OC | 0.5% (inactive)
99 | COc1ccc(Cc2nnc(SC)[nH]c2=O)cc1 | 37.8% (inactive)
100 | COc1ccc(C(C#N)N2N=C(C)CC2(C)C)cc1 (configuration not stated) | -2.1% (inactive)
101 | O=C1c2ccccc2C(O)N1Cc1ccccc1 (configuration not stated) | -2.8% (inactive)
102 | Cc1cc(NC(=O)CN2CCCC(C)C2)n(-c2nc3ccccc3s2)n1 (configuration not stated) | 22.2% (inactive)

Source: PubChem BioAssay AID777 (Sanford-Burnham Center for Chemical Genomics, 2007)
